Experimental data reported in PubChem BioAssay AID2314 (National Center for Advancing Translational Sciences (NCATS), 2010).
Several values for one entry are separate records, joined by “and”; a condition that tells them apart may be missing. Equal entries are not always repeated. In all, about 300,000 compounds went through this assay and about 37,000 (12%) were called active. The entries come from a sample that favours actives as a whole. Unmarked numbers belong to inactive results. Cut-off read from the data, not from the text of the source: active = max response mostly above about 13% (no sharp cut-off); inactive = mostly below about 14%.

Test: Cycloheximide Counterscreen for Small Molecule Inhibitors of Shiga Toxin; note: read at 38.3 µM for the half of the compounds with a filed dose; 0% is about no effect
Details: cell reporter, cycloheximide protein synthesis inhibition counterscreen; stronger effect = higher value

Compound	max response
CCOc1ccc(C2C3=C(CCCC3=O)N(CC(=O)O)C3=C2C(=O)CCC3)cc1	-3.14%
CS(=O)(=O)N(CC(=O)Nc1ccc(F)cc1)C1CCCCC1	-2.39%
O=C(Nc1ccc(S(=O)(=O)N2CCCCC2)cc1)C1CC(=O)N(c2ccc(F)cc2)C1 (stereo not given)	-1.91%
O=C(NCc1ccccc1)C(c1cccnc1)N(C(=O)c1csnn1)c1ccc(F)cc1 (stereo not given)	-4.58%
Cc1cc(C)cc(NS(=O)(=O)Cc2ccccc2)c1	2.71%
Cc1ccnc(NC(=O)Cn2ccc([N+](=O)[O-])n2)c1	-1.7%
O=C1CCC([N+](=O)[O-])C(c2ccccc2Br)N1 (stereo not given)	-3.57%
CCN(CC)c1ccc(C(=O)Nn2c(C)nc3ccccc3c2=O)cc1	-2.07%
O=C(c1ccc(Cl)cc1)N1N=C(c2ccccn2)CC1(O)C(F)(F)F (stereo not given)	-0.573%
O=C(c1ccc(Cl)c(S(=O)(=O)N2CCCCC2)c1)N1CCCCCC1	-2.78%
O=C(N/N=C/c1ccccn1)c1ccc(S(=O)(=O)N2CCCCCC2)cc1	73.8% (active)
O=C(NCCCNc1ccc([N+](=O)[O-])cc1Cl)c1ccccc1F	11.2%
Cc1ccccc1CN1C(=O)c2ccccc2Sc2ccc(C(=O)NCCCN3CCOCC3)cc21	-3.67%
Cc1ccc(NC(=O)CN2CCC3(O)CCCCC3C2c2ccc3c(c2)OCO3)c(C)c1 (stereo not given)	-2.23%
CCCc1cc(=O)oc2c(C)c(OCC(=O)NCc3ccccn3)ccc12	-0.405%
Cc1oc(-c2ccccc2F)nc1CS(=O)CC(=O)NCCN1CCCCC1C (stereo not given)	-6.49%
O=C(COc1ccc2ccc(=O)oc2c1)NCC(O)c1ccccc1 (stereo not given)	-10.7%
O=C(CSc1ncccn1)N1CCCC1	-5.34%
O=c1[nH]c(CN2CCN(S(=O)(=O)c3ccc4c(c3)OCCO4)CC2)nc2sc3c(c12)CCCC3	-1.21%
Cc1ccccc1NC(=O)N1CCCC1C(=O)NCc1ccccc1 (stereo not given)	-1.83%
Cc1ccc(C(=O)NC2CCN(C(=O)Nc3ccc(F)cc3)CC2)cc1	-5.94%
COCCn1c(SCC(=O)Nc2ccccc2F)nc2c(c1=O)SCC2	8.88%
CC(C)c1ccc(-c2nn[nH]n2)cc1	23% (active)
CC(=O)Cc1nsc(NC(=O)c2csc3c2CCCC3)n1	16.6% (active)

Compound	max response
O=C(Nc1nc(-c2ccncc2)cs1)C1COc2ccccc2O1 (stereo not given)	-3.21%
CC(NC(=O)C(C)(C)C)C(c1cccs1)N1CCN(Cc2ccccc2)CC1 (stereo not given)	1.72%
CCCCCOc1ccc(/C=C/C(=O)NCCc2nc3ccccc3[nH]2)cc1OC	1.2%
CCOC(=O)NN1C(=O)c2ccccc2NC1c1ccccc1O (stereo not given)	-0.209%
CC(=O)N1CCN(CC(c2ccccc2)c2ccccc2)CC1	-2.13%
CCS(=O)(=O)N1Cc2ccccc2CC1C(=O)Nc1ccc(OC)cc1OC (stereo not given)	3.12%
CCn1c(=S)sc2c(=O)n(CC(=O)Nc3cccc(Br)c3)c(C)nc21	-2.2%
O=C1c2ccccc2C(=O)c2c1cccc2N1CCN(Cc2ccccc2)CC1	1.13%
CS(=O)(=O)N1CCN(CC(=O)NC2CCCC2)CC1	2.24%
O=C(CN1CCOC1=O)N1CCCC(Nc2ccc(F)c(F)c2)C1 (stereo not given)	23.5% (active)
O=[N+]([O-])c1ccc2oc(-c3cccc(O)c3)nc2c1	46.9% (active)
O=C(Nc1nnc(C2CC2)s1)C1=NN(C2CCS(=O)(=O)C2)C(=O)CC1 (stereo not given)	-6.02%
O=C(CN1CCN(c2ccccn2)CC1)NCc1cccs1	-3.83%
COc1ccc(-c2cc(C(=O)N3CCN(c4ccc(F)cc4)CC3)no2)cc1	-1.58%
CC(C)N1C(=O)C2C(C(=O)NC3CCCCC3)C3C=CC2(O3)C1C(=O)NC1CCCC1 (stereo not given)	-1.06%
CC(=O)c1ccc(NC(=O)C(C)NCc2ccc(Cl)cc2)cc1 (stereo not given)	32.7% (active)
O=C(NCc1cccc(Cl)c1)C1CCN(c2nnc(N3CCCC3=O)s2)CC1	-2.64%
Cc1ccc(NC(=O)CN2C(=O)NC(C)(c3ccc(Cl)cc3)C2=O)c(Br)c1 (stereo not given)	-5.49%
N/C(=N\OC(=O)Nc1ccccc1)c1ccno1	24.5% (active)
CCc1nc(Nc2ccc3nccnc3c2)c2oc3ccccc3c2n1	12.4% (active)
Cn1cnnc1SCc1nnc(-c2ccccc2Br)o1	24% (active)
C/C(=N\NS(=O)(=O)c1ccc(Br)cc1)c1cccs1	-1.14%
COC(=O)c1cc2c(ccn2C)n1C	-8.1%
O=C(NCCCN1CCCCC1)C1CCCN(c2ncnc3c2nc2n3CCCCC2)C1 (stereo not given)	-1.32%

Compound	max response
Cc1c(C(=O)N2CCCc3ccccc32)oc2ccccc12	18.8% (active)
COCC(=O)Nc1ccc(Br)cc1	-0.947%
Cc1ccc(/C(N)=N/OC(=O)COc2ccc(Cl)c(C)c2)cc1	-3.46%
COc1ccccc1N(CC(=O)NC1CCCC1)C(=O)C1(C)CC(=O)N=C2C=CC(C)=CN21 (stereo not given)	-3.56%
O=S(=O)(NCc1ccc(Cl)cc1Cl)c1cccs1	14.3% (active)
COc1ccc(CC(=O)c2ccc(O)cc2O)cc1OC	12.9% (active)
COc1ccc(CCNC(=O)c2c(C)nn(-c3ccccc3)c2Cl)cc1	-2.65%
COc1cccc(NC(=O)c2ccccc2SC)c1	2.56%
O=C(/C=C/c1ccco1)Nc1cccc(-c2nc3ccccc3[nH]2)c1	51.8% (active)
Cc1cc(C(=O)NNC(=S)NC(C)c2ccccc2)cs1 (stereo not given)	-2.7%
CC(C)OC(=O)C(C#N)c1nc2ccccc2nc1N1CCN(Cc2ccccc2)CC1 (stereo not given)	-2.37%
COc1ccc(N=Cc2c(O)[nH]c3ccccc23)cc1OC	43.7% (active)
CC1(c2ccc(Cl)cc2)NC(=O)N(CC(=O)c2ccc3c(c2)OCO3)C1=O (stereo not given)	14.2%
COCCNC(=O)c1ccccc1-c1nc(-c2ccccc2Cl)no1	28.8%
CCOC(=O)Cc1csc(NC(NC(=O)OCC)(C(F)(F)F)C(F)(F)F)n1	-0.89%
COC(=O)CSc1nnc(NC(=O)CCc2ccccc2)s1	14%
COc1ccc(CN(C(=O)c2cccs2)c2nccs2)cc1OC	-2.68%
O=C1CCCN1CCCNC(=S)Nc1ccc(F)c(Cl)c1	11.5%
COc1ccc(CCNC(=O)C2CCCN2C(=O)Nc2ccccc2)cc1OC (stereo not given)	-1.21%
O=C(O)c1ccccc1-c1ccccc1C(=O)NCCc1ccccc1	0.507%
Nc1nc(SCC(=O)Nc2cc(C(F)(F)F)ccc2Cl)[nH]c(=O)c1NC(=O)c1ccco1	-2.16%
CN1C(=O)C2(OCCCO2)c2cc(Cl)ccc21	0.948%
O=C(COC(=O)Cn1cnc2ccccc2c1=O)NCC12CC3CC(CC(C3)C1)C2	-1.91%
CCCOc1ccc2c3c(c(=O)oc2c1OCCC)CCC3	-3.41%

Compound	max response
NC(=O)C1CCN(C(=O)c2ccc3c(=O)n(Cc4cccc(Br)c4)c(=S)[nH]c3c2)CC1	-3.9%
COc1ccc(OCC(=O)N2CCOCC2)cc1	9.77%
CCOc1c(OC)cccc1C(=O)NCC1(c2ccccc2)CCCC1	-2.45%
O=C(CCS(=O)(=O)c1ccc(Br)cc1)NCCc1ccc(Cl)cc1	-3.3%
c1ccc(CN=C2Nc3ccccc3CS2)nc1	36.1% (active)
COc1cccc(-c2nnc(SCCOc3ccc4c(C)cc(=O)oc4c3)o2)c1	-1.4%
O=c1[nH]c2ccc(S(=O)(=O)N3CCCC3)cc2[nH]1	-1.27%
COc1ccccc1N1N=C(c2cccs2)CC1c1ccccc1 (stereo not given)	6.34%
CS(=O)(=O)c1ccccc1C(=O)Nc1ccc2sccc2c1	1.56%
O=[N+]([O-])c1ccc(NC(=S)N2CCN(c3ccccn3)CC2)cc1	-3.35%
O=C(NC1CCCC1)c1ccc(Br)s1	19.5% (active)
CC(C)=CCCC1(C)C=Cc2c(ccc3c2[nH]c2cc(O)c(C)cc23)O1 (stereo not given)	14% (active)
CN(C)Cc1c(O)ccc2occ(C(O)c3ccccc3)c12 (stereo not given)	17.6% (active)
O=C(NC(=S)NC1CCCCC1)c1ccc(Cl)cc1	-1.68%
CC(C)C(=O)Nc1nnc(SCC(=O)N2C(C)CCCC2C)s1 (stereo not given)	1.12%
O=C(O)CC/C(=N\NC(=O)c1ccc(F)cc1)c1ccc(Br)cc1	35% (active)
C=CCNC(=O)c1sc(SC)cc1-c1ccc(Cl)cc1	-0.634%
O=C(c1ccncc1)c1ccc([N+](=O)[O-])cc1	-4.87%
COCC(=O)N1CCCC(C(=O)c2ccc(C(F)(F)F)cc2)C1 (stereo not given)	2.21%
CCCCN=C1C([N+](=O)[O-])=CC=C2C1=NC1(CCCCC1)N2O	4.25%
COc1cc(NS(=O)(=O)c2ccc(NC(=S)NC(=O)c3ccc(Br)cc3)cc2)ncn1	0.589%
O=C(C1CCC(=O)N(C2CC2)C1)N1CCN(c2ccc(Cl)cc2)CC1 (stereo not given)	-2.23%
Cc1ccc(-c2cc(=O)c3ccc(Cl)cc3[nH]2)cc1	-0.873% and 14.9%
